Test in all cases: DAPPL (digital affinity profiling via proximity ligation, sequencing); 10 mM Tris-HCl pH 7.5, 50 mM NaCl, 1 mM DTT, 4% glycerol, room temperature, 30 min; GST-TFs on glutathione beads, 16-mer random dsDNA library, 0.1% formaldehyde crosslink after washing; high values mean tight binding
One assay addresses T1, FEV (Homo sapiens, UniProt Q99581 1-238).
T1 sequence: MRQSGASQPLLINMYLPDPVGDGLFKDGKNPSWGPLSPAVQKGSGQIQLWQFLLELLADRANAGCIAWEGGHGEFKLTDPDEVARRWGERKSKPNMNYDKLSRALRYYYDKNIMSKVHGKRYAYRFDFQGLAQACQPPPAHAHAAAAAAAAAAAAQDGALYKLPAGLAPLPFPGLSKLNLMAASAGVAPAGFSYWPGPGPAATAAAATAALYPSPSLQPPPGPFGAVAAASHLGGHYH
The settings on record: protein: recombinant; tags: N-terminal GST; dsDNA, one strand shown. In outline: (§1)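 Pools were built from human transcription factors expressed in yeast as GST fusions, captured on glutathione beads and DNA-barcoded, along with a tag-only sample. Incubation with 200 nmole of a 16-mer random double-stranded DNA library lasted 30 min at room temperature in Tris/NaCl/DTT/glycerol buffer, and was followed by washing, 0.1% formaldehyde crosslinking, proximity ligation, PCR amplification and Illumina NextSeq500 sequencing. Binding signal is the quotient of each hexamer's read frequency for a factor and its frequency for the tag-only sample.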

The next assay deals with ETV5 (Homo sapiens, UniProt P41161 1-510). The settings on record: protein: recombinant; tags: N-terminal GST; dsDNA, one strand shown. In outline:
as §1

A further assay deals with HSF1 (Homo sapiens, UniProt Q00613 1-529). The settings on record: protein: recombinant; tags: N-terminal GST; chain copies: 3; dsDNA, one strand shown. In outline: as §1
HSF1, sequence (Q00613 whole entry): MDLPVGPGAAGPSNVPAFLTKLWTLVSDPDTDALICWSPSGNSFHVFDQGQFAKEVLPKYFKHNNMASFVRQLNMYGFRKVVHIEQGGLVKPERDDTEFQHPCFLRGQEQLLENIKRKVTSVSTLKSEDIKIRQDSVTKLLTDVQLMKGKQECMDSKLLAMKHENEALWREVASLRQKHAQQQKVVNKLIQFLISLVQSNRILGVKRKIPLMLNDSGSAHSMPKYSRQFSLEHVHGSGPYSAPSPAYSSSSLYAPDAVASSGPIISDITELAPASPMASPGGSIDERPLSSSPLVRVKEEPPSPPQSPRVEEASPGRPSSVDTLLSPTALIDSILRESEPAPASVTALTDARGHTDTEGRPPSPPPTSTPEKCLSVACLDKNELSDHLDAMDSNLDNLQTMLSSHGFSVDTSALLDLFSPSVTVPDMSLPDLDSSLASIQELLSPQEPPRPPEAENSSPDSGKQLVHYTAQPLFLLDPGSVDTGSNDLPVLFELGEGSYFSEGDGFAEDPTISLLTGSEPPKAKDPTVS
Another assay concerns the target T2, SPIC (Homo sapiens, UniProt Q8N5J4 1-248).
T2 sequence: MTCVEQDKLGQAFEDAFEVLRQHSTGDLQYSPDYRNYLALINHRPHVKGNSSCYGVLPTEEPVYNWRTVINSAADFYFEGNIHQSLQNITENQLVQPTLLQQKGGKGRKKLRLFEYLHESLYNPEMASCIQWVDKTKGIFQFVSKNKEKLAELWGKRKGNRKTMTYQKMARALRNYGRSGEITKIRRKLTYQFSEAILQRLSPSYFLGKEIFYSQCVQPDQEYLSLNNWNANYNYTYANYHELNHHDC
The note with it: protein: recombinant; tags: N-terminal GST; dsDNA, one strand shown. In outline: as §1

The next assay deals with ELF4 (Homo sapiens, UniProt Q99607 1-663). The note with it: protein: recombinant; tags: N-terminal GST; dsDNA, one strand shown. An outline of the steps:
as §1

For a further assay, the target named is T3, ELK4 (Homo sapiens, UniProt P28324-2 1-405).
T3 sequence: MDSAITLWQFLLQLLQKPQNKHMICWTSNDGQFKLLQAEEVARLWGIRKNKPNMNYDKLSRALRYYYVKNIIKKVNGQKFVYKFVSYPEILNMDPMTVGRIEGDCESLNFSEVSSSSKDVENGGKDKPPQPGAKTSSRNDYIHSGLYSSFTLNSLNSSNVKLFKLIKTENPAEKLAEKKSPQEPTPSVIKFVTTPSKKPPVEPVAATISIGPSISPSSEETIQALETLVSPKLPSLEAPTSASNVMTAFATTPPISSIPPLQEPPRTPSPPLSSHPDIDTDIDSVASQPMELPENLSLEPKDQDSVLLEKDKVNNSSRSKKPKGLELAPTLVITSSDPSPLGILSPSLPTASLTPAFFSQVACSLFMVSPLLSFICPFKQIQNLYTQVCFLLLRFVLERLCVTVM
The settings on record: protein: recombinant; tags: N-terminal GST; dsDNA, one strand shown. In outline: as §1

In the next assay the target is T4, ETV2 (Homo sapiens, UniProt O00321 1-342).
T4 sequence: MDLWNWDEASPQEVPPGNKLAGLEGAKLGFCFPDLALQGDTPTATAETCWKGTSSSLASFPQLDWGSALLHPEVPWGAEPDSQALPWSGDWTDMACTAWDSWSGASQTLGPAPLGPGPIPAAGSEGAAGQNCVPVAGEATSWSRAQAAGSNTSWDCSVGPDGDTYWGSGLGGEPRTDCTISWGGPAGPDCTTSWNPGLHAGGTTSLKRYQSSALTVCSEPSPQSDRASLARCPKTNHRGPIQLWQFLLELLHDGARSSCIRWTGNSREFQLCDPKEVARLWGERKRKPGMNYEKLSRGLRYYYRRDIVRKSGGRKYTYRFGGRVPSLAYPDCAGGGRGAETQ
The settings on record: protein: recombinant; tags: N-terminal GST; dsDNA, one strand shown. In outline:
as §1

In another assay the target is T5, ELF3 (Homo sapiens, UniProt P78545 1-371).
T5 sequence: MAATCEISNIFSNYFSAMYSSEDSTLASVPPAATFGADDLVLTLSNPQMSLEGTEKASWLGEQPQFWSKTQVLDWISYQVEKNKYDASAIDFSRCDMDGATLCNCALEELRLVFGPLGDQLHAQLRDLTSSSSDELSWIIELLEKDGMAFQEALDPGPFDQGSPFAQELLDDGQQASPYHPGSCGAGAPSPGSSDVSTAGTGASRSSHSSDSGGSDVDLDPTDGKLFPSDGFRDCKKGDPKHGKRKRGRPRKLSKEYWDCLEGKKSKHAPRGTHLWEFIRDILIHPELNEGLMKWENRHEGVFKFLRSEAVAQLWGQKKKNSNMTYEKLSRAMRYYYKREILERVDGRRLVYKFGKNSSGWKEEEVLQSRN
The note with it: protein: recombinant; tags: N-terminal GST; dsDNA, one strand shown. An outline of the steps:
as §1

A further assay concerns the target CRX (Homo sapiens, UniProt O43186 1-299). The settings on record: protein: recombinant; tags: N-terminal GST; dsDNA, one strand shown. In outline:
as §1

Another assay has as its target ETV1 (Homo sapiens, UniProt P50549 1-477). The settings on record: protein: recombinant; tags: N-terminal GST; dsDNA, one strand shown. In outline:
as §1

For a further assay, the target named is T6, ERF (Homo sapiens, UniProt P50548 1-548).
T6 sequence: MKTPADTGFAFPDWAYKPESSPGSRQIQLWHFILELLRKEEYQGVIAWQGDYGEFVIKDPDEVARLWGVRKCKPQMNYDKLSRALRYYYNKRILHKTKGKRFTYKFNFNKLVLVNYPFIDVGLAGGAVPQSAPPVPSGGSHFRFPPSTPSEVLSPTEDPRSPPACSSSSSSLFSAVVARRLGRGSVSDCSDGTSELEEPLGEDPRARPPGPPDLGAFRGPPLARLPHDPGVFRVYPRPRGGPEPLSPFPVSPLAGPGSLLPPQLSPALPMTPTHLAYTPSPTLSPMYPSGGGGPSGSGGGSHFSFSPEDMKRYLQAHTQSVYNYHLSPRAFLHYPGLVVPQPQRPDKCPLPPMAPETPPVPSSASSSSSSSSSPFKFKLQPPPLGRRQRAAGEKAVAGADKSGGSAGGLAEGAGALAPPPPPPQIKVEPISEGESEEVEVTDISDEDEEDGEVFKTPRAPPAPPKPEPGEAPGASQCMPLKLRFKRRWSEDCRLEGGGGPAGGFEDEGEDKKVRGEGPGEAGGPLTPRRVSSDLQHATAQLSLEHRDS
The note with it: protein: recombinant; tags: N-terminal GST; dsDNA, one strand shown. An outline of the steps: as §1

For another assay, the target named is T7, ETV3L (Homo sapiens, UniProt Q6ZN32 1-361).
T7 sequence: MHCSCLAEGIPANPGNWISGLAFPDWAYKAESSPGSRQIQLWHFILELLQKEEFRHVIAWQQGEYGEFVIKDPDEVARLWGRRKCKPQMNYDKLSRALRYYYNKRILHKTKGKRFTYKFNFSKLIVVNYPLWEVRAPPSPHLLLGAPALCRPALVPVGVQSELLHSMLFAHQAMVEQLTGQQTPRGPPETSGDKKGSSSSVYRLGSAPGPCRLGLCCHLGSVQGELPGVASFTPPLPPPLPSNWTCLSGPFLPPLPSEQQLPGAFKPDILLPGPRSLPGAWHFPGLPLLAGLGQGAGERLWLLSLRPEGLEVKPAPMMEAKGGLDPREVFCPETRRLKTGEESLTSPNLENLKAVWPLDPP
The note with it: protein: recombinant; tags: N-terminal GST; dsDNA, one strand shown. In outline:
as §1

In a further assay the target is T8, ETS2 (Homo sapiens, UniProt P15036 1-469).
T8 sequence: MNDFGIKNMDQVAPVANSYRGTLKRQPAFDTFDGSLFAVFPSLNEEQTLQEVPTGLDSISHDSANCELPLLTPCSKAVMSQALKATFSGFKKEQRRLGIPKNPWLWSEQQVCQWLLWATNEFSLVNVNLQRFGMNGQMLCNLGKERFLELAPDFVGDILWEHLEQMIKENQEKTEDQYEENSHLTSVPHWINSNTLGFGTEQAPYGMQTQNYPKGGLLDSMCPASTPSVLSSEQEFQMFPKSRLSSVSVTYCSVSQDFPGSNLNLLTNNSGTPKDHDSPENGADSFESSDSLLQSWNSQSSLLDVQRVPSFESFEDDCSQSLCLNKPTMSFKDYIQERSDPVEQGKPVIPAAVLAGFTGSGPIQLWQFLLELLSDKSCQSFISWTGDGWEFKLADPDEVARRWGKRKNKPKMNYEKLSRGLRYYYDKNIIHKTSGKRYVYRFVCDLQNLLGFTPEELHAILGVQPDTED
The note with it: protein: recombinant; tags: N-terminal GST; dsDNA, one strand shown. An outline of the steps: as §1

The target in the next assay is T9, SPDEF (Homo sapiens, UniProt O95238 1-335).
T9 sequence: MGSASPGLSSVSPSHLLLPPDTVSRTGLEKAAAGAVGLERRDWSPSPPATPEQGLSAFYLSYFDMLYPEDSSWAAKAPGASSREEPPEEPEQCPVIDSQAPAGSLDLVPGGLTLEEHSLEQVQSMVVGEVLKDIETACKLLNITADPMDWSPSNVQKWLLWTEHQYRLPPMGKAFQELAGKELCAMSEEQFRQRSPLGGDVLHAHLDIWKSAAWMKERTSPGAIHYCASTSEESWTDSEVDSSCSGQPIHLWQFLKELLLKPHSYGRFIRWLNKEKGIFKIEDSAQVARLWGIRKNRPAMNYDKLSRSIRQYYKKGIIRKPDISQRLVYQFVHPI
The settings on record: protein: recombinant; tags: N-terminal GST; dsDNA, one strand shown. In outline:
as §1

In a further assay the target is T10, ETV7 (Homo sapiens, UniProt Q9Y603 1-341).
T10 sequence: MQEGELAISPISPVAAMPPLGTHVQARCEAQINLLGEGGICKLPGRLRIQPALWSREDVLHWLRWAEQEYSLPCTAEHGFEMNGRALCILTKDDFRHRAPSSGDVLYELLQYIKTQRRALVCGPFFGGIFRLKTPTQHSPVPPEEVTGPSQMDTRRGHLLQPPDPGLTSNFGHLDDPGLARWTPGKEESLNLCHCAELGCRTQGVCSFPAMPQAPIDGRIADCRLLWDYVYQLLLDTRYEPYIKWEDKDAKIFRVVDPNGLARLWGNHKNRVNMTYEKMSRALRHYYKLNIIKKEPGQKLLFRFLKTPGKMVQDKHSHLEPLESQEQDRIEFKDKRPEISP
The settings on record: protein: recombinant; tags: N-terminal GST; dsDNA, one strand shown. In outline: as §1

The target in another assay is T11, ELF5 (Homo sapiens, UniProt Q9UKW6-2 1-255).
T11 sequence: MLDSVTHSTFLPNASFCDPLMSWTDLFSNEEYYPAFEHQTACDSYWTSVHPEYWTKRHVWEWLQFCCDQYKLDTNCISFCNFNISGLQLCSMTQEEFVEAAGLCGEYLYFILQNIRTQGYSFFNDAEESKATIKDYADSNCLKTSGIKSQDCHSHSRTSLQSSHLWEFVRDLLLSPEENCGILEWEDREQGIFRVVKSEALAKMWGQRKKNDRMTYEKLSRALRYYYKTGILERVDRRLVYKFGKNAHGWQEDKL
The note with it: protein: recombinant; tags: N-terminal GST; dsDNA, one strand shown. An outline of the steps:
as §1

A further assay addresses T12, ETV3 (Homo sapiens, UniProt P41162-2 1-143).
T12 sequence: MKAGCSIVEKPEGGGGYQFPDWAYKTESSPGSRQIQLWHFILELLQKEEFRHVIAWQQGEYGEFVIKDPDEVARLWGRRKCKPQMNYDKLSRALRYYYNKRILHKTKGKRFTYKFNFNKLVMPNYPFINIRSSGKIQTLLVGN
The note with it: protein: recombinant; tags: N-terminal GST; dsDNA, one strand shown. An outline of the steps: as §1

The target of a further assay is ETV6 (Homo sapiens, UniProt P41212 1-452). The settings on record: protein: recombinant; tags: N-terminal GST; dsDNA, one strand shown. In outline:
as §1

ELF4, sequence (Q99607 whole entry): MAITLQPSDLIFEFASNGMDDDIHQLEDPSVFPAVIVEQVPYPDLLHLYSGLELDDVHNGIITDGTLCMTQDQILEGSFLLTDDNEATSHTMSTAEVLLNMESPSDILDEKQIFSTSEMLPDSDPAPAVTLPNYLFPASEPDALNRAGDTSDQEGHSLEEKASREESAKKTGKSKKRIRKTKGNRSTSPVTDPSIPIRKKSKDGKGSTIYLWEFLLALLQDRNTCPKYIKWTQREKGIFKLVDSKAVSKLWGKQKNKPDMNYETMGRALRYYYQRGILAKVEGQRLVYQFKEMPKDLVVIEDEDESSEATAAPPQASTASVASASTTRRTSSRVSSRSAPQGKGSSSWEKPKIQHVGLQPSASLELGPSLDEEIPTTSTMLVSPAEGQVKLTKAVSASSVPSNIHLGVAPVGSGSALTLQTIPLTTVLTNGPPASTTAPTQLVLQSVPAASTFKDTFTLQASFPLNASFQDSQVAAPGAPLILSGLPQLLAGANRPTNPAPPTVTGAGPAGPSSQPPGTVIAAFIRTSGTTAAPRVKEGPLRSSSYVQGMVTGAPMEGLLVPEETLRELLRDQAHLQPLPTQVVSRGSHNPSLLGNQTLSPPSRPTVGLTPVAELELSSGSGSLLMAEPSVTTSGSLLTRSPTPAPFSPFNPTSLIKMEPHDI
ETV6, sequence (P41212 whole entry): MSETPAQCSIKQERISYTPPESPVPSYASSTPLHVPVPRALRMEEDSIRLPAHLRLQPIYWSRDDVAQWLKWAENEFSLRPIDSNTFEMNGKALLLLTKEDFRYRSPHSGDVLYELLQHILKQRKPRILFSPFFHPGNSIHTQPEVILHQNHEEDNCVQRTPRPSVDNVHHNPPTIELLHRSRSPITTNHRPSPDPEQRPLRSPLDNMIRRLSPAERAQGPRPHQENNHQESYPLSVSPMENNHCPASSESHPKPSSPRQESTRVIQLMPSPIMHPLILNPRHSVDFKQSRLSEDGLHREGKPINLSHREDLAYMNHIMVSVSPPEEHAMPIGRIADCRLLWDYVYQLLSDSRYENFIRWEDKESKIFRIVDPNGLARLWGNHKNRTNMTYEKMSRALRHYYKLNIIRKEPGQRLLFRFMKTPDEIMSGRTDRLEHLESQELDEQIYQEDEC
CRX, sequence (O43186 whole entry): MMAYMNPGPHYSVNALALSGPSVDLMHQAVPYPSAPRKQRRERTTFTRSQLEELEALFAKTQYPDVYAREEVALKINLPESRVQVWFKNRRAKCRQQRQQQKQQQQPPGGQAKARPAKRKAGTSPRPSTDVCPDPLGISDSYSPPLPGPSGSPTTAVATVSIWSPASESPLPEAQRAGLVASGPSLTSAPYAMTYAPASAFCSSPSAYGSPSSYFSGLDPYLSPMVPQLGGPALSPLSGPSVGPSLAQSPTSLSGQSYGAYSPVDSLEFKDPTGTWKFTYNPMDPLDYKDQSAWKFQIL
ETV1, sequence (P50549 whole entry): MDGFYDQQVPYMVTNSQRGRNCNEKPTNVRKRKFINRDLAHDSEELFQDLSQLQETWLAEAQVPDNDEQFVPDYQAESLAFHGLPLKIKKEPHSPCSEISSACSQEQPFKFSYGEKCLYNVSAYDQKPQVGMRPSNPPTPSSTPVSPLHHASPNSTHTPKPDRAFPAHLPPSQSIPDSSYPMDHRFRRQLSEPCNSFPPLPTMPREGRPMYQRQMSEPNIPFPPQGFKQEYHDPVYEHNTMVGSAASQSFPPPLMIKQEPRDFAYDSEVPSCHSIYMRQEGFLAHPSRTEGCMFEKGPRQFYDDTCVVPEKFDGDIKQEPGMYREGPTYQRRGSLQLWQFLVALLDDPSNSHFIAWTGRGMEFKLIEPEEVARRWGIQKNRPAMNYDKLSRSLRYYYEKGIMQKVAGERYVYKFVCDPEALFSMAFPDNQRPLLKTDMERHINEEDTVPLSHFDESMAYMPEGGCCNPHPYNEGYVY
ETV5, sequence (P41161 whole entry): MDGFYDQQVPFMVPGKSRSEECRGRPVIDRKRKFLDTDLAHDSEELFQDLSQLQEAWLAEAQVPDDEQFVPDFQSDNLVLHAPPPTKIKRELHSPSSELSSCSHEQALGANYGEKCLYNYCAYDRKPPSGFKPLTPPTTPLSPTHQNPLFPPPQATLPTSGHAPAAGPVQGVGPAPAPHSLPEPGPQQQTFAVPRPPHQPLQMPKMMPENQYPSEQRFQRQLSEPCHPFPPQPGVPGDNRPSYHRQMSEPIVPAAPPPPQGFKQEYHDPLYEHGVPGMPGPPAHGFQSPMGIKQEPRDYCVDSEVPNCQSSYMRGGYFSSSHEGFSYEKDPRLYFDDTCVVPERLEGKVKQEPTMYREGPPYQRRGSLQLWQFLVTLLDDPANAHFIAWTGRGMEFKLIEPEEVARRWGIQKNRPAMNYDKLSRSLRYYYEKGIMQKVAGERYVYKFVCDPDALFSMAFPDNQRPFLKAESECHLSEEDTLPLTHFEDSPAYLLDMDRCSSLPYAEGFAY

As for ATGCGA, the binding signal is 1.17 fold enrichment (6-mer frequency, TF over GST control) with FEV; 1.17 fold enrichment (6-mer frequency, TF over GST control) in the assay with ETV5; 1.22 fold enrichment (6-mer frequency, TF over GST control) in the assay with HSF1; 1.26 fold enrichment (6-mer frequency, TF over GST control) in the assay with SPIC; 1.29 fold enrichment (6-mer frequency, TF over GST control) with ELF4; 1.33 fold enrichment (6-mer frequency, TF over GST control) with ELK4. The binding signal is 1.34 fold enrichment (6-mer frequency, TF over GST control) with ETV2; 1.31 fold enrichment (6-mer frequency, TF over GST control) with ELF3; 1.27 fold enrichment (6-mer frequency, TF over GST control) with CRX; 1.16 fold enrichment (6-mer frequency, TF over GST control) with ETV1; 1.16 fold enrichment (6-mer frequency, TF over GST control) with ERF; 1.24 fold enrichment (6-mer frequency, TF over GST control) with ETV3L. Also, the binding signal with ETS2 was 1.19 fold enrichment (6-mer frequency, TF over GST control); in the assay with SPDEF it was 1.18 fold enrichment (6-mer frequency, TF over GST control); with ETV7, 1.28 fold enrichment (6-mer frequency, TF over GST control); with ELF5, 1.16 fold enrichment (6-mer frequency, TF over GST control); with ETV3, 1.32 fold enrichment (6-mer frequency, TF over GST control); with ETV6, 1.23 fold enrichment (6-mer frequency, TF over GST control).

The record behind these values is paper PMC7862700, “An all-to-all approach to the identification of sequence-specific readers for epigenetic DNA modifications on cytosine”.
